A selection: hits, their analogues and other compounds. The true share with any hit is near 1%.
E-sel TNF inh = E-selectin induction blockers in HUVEC – imaging, immunofluorescence, high content, primary screen. HUVEC TNFa-induced E-selectin immunofluorescence. inhibition, % at 2 µM. 120,000 compounds, 0.71% hits. AID 1246, 2008;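 active means inhibition above the batch mean plus 3 SD, and confirmed as a hit on visual image review, cut at about 43% in these data; inconclusive means passes the inhibition cutoff but fails visual image review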;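 further: 0% = TNF-stimulated DMSO wells and 100% = unstimulated control wells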
TNFa cytotox = cytotoxicity in TNFa-stimulated HUVEC, primary screen, cytotoxicity control for VCAM1 expression modulator project, imaging, Hoechst nuclei count; HUVEC TNFalpha-stimulated, Hoechst cell count; cell count reduction, % at 2 µM; 93,000 compounds, 0.17% hits; AID 848, 2007;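 active means cell count reduction exceeding the screen mean by over 5 SD, scaled to untreated wells per plate, cut at about 78% in these data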;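 further: cells counted after 24 h of TNF alpha exposure following the 1 h pretreatment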
F-actin modifier = modifiers of F-actin cytoskeleton organization, primary screen, imaging, HUVEC, phalloidin staining, high-content imaging. 91,000 compounds, 0.18% hits. AID 836, 2007. HUVEC TNFa F-actin phalloidin imaging. inhibition, % at 2 µM;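 active means inhibition above the batch mean plus 3 SD and confirmed as a hit by visual image inspection, cut at about 30% in these data, passing the limit was not always enough; inconclusive means above the inhibition threshold but rejected on visual inspection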
VCAM1 TNFa inh = inhibitors of TNFa-induced VCAM1 expression, primary screen, imaging, HUVEC, TNFa stimulus, immunofluorescence | HUVEC TNFa-induced VCAM-1 immunofluorescence, high-content imaging | inhibition, % at 2 µM | 95,000 compounds, 0.48% hits | AID 802, 2007;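 active means inhibition above the batch mean plus 3 SD, with images confirmed as a hit by eye, cut at about 37% in these data; inconclusive means inhibition above that limit but hit not confirmed in images; inactive means inhibition not above that limit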;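 further: 0% = TNF-stimulated DMSO wells and 100% = unstimulated control wells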
* hit, by the source's call; ? = inconclusive; · = no result shown.

SMILES	E-sel TNF inh	TNFa cytotox	F-actin modifier	VCAM1 TNFa inh
COc1ccc(-c2nnc(SCC(=O)N3CCOCC3)o2)cc1OC	96*	·	·	·
COC(=O)CN1C(=S)N(c2ccc(Cl)cc2)C(=O)C1CC(=O)Nc1ccc(F)cc1 (stereo unspecified)	17	·	·	·
O=C(COc1ccc(-n2ccnc2)cc1)Nc1cccc(Cl)c1	-37	·	·	·
O=C1CCC(C(=O)N2CCCC(C(=O)c3ccc4c5c(cccc35)CC4)C2)=NN1 (stereo unspecified)	-42	·	·	·
CCSc1ccc(C(=O)Nc2ccc(Br)cn2)cc1[N+](=O)[O-]	-4	·	·	·
COc1cc(S(=O)(=O)NCCN2CCOCC2)c(OC)cc1Cl	-2	-15	2	-1
O=C1CCC(/C=C/c2ccccc2)=NN1Cc1ccc(F)cc1	-11	·	·	·
CCCc1c(O)c2ccccc2[nH]c1=O	52*	-10	1	-2
COC(=O)c1ccc(S(=O)(=O)NCc2cccc(OC)c2)n1C	64*	-14	41	9
COc1cccc(NC(=O)CN2C(=O)NC(C)(CC(C)C)C2=O)c1 (stereo unspecified)	-32	·	·	·
COCCCNC(=O)CN1C(=O)c2ccccc2C1=O	66*	-20	11	-22
CCCC(=O)C1=C(O)C(C(=O)OC)C(C)(C)CC1=Nc1ccc(N)cc1 (stereo unspecified)	59*	-30	-18	16
CNc1nc(C)c(C(=O)c2ccc(Cl)cc2)s1	18	-6	-2	-10
CCN(CC)S(=O)(=O)c1ccc(-c2nnc(SCC(=O)Nc3ccc(OC)cc3)o2)cc1	64*	9	12	40
Cc1ccc2cc(C#N)c(N3CCCN(C(=O)C4CCCO4)CC3)nc2c1C (stereo unspecified)	6	·	·	·
O=C(OCC1CC(c2ccccn2)=NO1)c1ccc(Br)cc1 (stereo unspecified)	96*	·	·	·
COc1ccc(-c2nc(CNS(=O)(=O)c3ccc(OC)c(OC)c3)cs2)cc1	58*	-38	-7	8
CCC(C)(C)NC(=O)c1ccc(S(=O)(=O)N(C)c2ccccc2OC)cc1	0	5	-7	-7
CCOC(=O)c1sc(Nc2cccc(C)c2C)nc1C	4	7	1	1
Cc1cc(/C=C2\SC(=Nc3ccc(F)cc3)NC2=O)c(C)n1-c1ccc(S(N)(=O)=O)cc1	4	16	31*	41
CCOC(=O)C1=NN(c2cccc(Cl)c2)C2=NC(C)=C(C(=O)OC)C(c3cccs3)N12 (stereo unspecified)	4	-12	2	10
CCc1cccc(CC)c1N(COC)C(=O)Cn1ccccc1=N	5	-47	79*	17
O=C(CCn1c(=O)oc2ccccc21)N1CCN(C(c2ccccc2)c2ccccc2)CC1	·	-7	10	-8
COc1cnn(-c2ccccc2)c(=O)c1SCc1ccc(Cl)c(Cl)c1	2	-19	16	6
CN(c1ccccc1)S(=O)(=O)c1cccc(NS(=O)(=O)c2ccc(/C=C/C(=O)O)cc2)c1	15	·	·	·
SMILES	E-sel TNF inh	TNFa cytotox	F-actin modifier	VCAM1 TNFa inh
O=C(NC(Cc1ccccc1)C(=O)O)/C(=C/c1ccc([N+](=O)[O-])cc1)NC(=O)c1ccccc1Br (stereo unspecified)	0	·	·	·
c1ccc(-n2c(-c3ccncc3)nnc2-c2ccco2)cc1	-10	-38	1	-3
COC(=O)CSc1nnc(-c2cccc(NC(=O)c3ccc(C)cc3)c2)n1C	-17	-19	-16	-4
COc1ccccc1N(C)S(=O)(=O)c1ccc(C(=O)NCC(C)C)cc1	13	28	-26	74*
CCOC(=O)Cc1csc(SCC(=O)/C(C#N)=C(\C)N)n1	14	79*	22	59*
Cc1nc2ccccc2n1-c1nc(-c2ccco2)cc(C(F)(F)F)n1	100*	·	·	·
N=C(c1cccc([N+](=O)[O-])c1)N1CCCCC1	-14	·	·	·
CS(=O)(=O)N1CCc2cc(NC(=O)c3ccc(Cl)cc3Cl)ccc21	-21	·	·	·
Cc1cc(NS(=O)(=O)c2ccc(NC(=O)c3cc4cc(Br)ccc4oc3=O)cc2)no1	-8	·	·	·
Cc1cccc(NC(=S)N(CCCN2CCOCC2)C(C)c2cc3ccccc3o2)c1C (stereo unspecified)	-12	·	·	·
COc1cc(C2Nc3ccc4ncccc4c3C3=C2C(=O)CCC3)cc(OC)c1O (stereo unspecified)	-6	-18	-6	91*
COc1ccc(CCNc2oc(-c3ccc(OC)c(OC)c3)nc2C#N)cc1	5	20	0	24
CCOC(=O)CS(=O)(=O)c1nc(-c2ccc(F)cc2)cc(C(F)(F)F)n1	58*	·	·	·
COc1cc(C2C(C#N)=C(N)Oc3cc(C)n(CCc4ccccc4)c(=O)c32)cc2c1OCO2 (stereo unspecified)	95*	·	·	·
CC(=O)Nc1ccc(C(=O)OCC(=O)NCc2ccc(Cl)cc2)cc1	2	·	·	·
O=C(CSc1nc2ccccc2c(=O)n1-c1ccccc1)NCc1ccco1	10	88*	-27	42
CCn1c(SCC(=O)NCC(=O)Nc2ccc(F)cc2)nnc1-c1cccs1	·	-4	-23	-4
CCn1c(COc2c(C)cccc2C)nnc1SCC(=O)N1CCN(c2ccccc2)CC1	-19	4	4	6
O=C(/C=C/c1cccc([N+](=O)[O-])c1)n1cnc2ccccc21	99*	·	·	·
CC1(c2ccccc2)NC(=O)N(N)C1=O (stereo unspecified)	-7	·	·	·
Cc1cc(S(=O)(=O)NCCN2CCOCC2)c(C)s1	-1	-35	65*	-7
Cc1cc2nc(-c3ccc(SCc4ccc(C#N)cc4)nc3)[nH]c2cc1C	90*	5	-9	-6
COc1ccc(N2CCN(C(=O)C(C)(C)Oc3ccc(Cl)cc3)CC2)cc1	·	78*	-29	-22
NC(=O)COC(=O)c1ccccc1OCc1ccccc1Cl	-18	·	·	·
COc1ccccc1NC(=S)N(Cc1ccco1)Cc1cc2cccc(C)c2[nH]c1=O	61*	·	·	·
SMILES	E-sel TNF inh	TNFa cytotox	F-actin modifier	VCAM1 TNFa inh
O=C(Nc1ccc(C(=O)O)cc1)/C(=C\c1ccc([N+](=O)[O-])cc1)NC(=O)c1ccc(Br)cc1	31	·	·	·
CCOC(=O)c1cc(-c2ccccc2)sc1NC(=S)Nc1cccc(C)n1	54*	4	-34	4
CN1c2ccccc2C2(C)CCCC3=Cc4cccc([N+](=O)[O-])c4OC312 (stereo unspecified)	69*	·	·	·
Nc1ccc(Nc2ccncc2[N+](=O)[O-])cc1	-27	-11	8	9
CCOC(=O)c1sc2nc(COC(=O)c3c(F)cccc3F)[nH]c(=O)c2c1C	13	·	·	·
COc1ccc2nc(SCc3nc(N)nc(Nc4ccccc4)n3)[nH]c2c1	95*	-19	-4	12
Cc1ccc(OCc2ccoc2C(=O)O)cc1C	-23	-7	-7	97*
N#Cc1ccc(-c2cccnc2)nc1SCc1ccc(Cl)c(Cl)c1	67*	·	·	·
CC1(C)Cc2ccccc2C(NN=C2CCCC2)=N1	16	·	·	·
COc1ccc(-c2cnnn2-c2ccc(N)cc2)cc1OC	13	-17	5	17
Cc1ccc(/C=C/C(=O)O)cc1S(=O)(=O)NC1CCS(=O)(=O)C1 (stereo unspecified)	19	·	·	·
